The test system of experiment [1] is Plasmodium falciparum Sir2 (PF13_0152, Sir2A). The experiment is described as follows: pfSir2 binders on small-molecule microarrays, primary screen, biochemical, small-molecule microarray, 635 nm fluorescence (AID 1098).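 Also: score merges spot fluorescence intensity with its signal-to-noise ratio.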 To be noted: small-molecule microarray binding, fluorescence 635 nm; higher = more signal.
The nature of experiment [2]: small-molecule microarray binders of probe aDKK1, primary screen, biochemical, biotinylated probe, 635/667 nm fluorescence (AID 1099).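 Also: score merges 667nm spot fluorescence with signal to noise across triplicate slides; reference of the scale not given here.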 To be noted: higher = more signal.
The nature of experiment [3]: small-molecule microarray binders of probe aCHRDL2, primary screen, biochemical, biotinylated probe, 635/667 nm fluorescence (AID 1100). To be noted: higher = more signal.
Experiment [4] is described as follows: splicing luciferase reporter signal modulators, primary screen, spliceosome inhibition project, cell-based, HEK293, splice +/- reporter (AID 1101).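 Also: HEK293 cells carrying a splicing-competent luciferase reporter gene; test concentration not given here.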 To be noted: luminescence, 24 h, higher = more signal, called active from +8 up or from −8 down.
For experiment [5], the target named is Fibroblast growth factor 10 (Homo sapiens) (UniProt O15520). The experiment is described as follows: FGF10 binders on small-molecule microarrays, primary screen, biochemical, small-molecule microarray, 635 nm fluorescence (AID 1102). To be noted: FGF10 binding, fluorescence 635 nm, higher = more signal.
Experiment [6] relates to glycogen synthase kinase-3 (GSK3A per assay name; protocol says GSK3B). Put plainly: GSK3 binders on small-molecule microarrays, primary screen, biochemical, small-molecule microarray, 635 nm fluorescence, GSK3A (AID 1103). Also: the record names both GSK3A and GSK3B. To be noted: small-molecule microarray binding, fluorescence 635 nm; higher = more signal.
The target in experiment [7] is Epidermal growth factor receptor (Homo sapiens) (UniProt P00533). The experiment is described as follows: EGFR binders on small-molecule microarrays, primary screen, biochemical, small-molecule microarray, 635 nm fluorescence (AID 1104).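 Also: score merges 667 nm emission intensity with spot signal to noise over triplicate slides.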 To be noted: EGFR binding, higher = more signal.
Experiment [8] concerns the target Follistatin-related protein 3 (Homo sapiens) (UniProt O95633). Put plainly: FSTL3 binders on small-molecule microarrays, primary screen, biochemical, small-molecule microarray, 635 nm fluorescence (AID 1105).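 Also: score merges emission near 667 nm and signal to noise per printed spot across three slides.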 To be noted: FSTL3 binding, higher = more signal.
For experiment [9], the target named is Dickkopf-related protein 1 (Homo sapiens) (UniProt O94907). Put plainly: DKK1 binders on small-molecule microarrays, primary screen, biochemical, small-molecule microarray, 635 nm fluorescence scan (AID 1106).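 Also: score merges emission near 667 nm with signal to noise over three replicate slides.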 To be noted: DKK1 binding, higher = more signal.
Experiment [10] has as its system Inhibin beta A chain (activin A). Put plainly: INHBA (activin A) binders on microarrays, primary screen, biochemical, small-molecule microarray, 635 nm fluorescence scan (AID 1107).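 Also: mouse activin A protein probed at 4.33 µg/mL on printed slides; score merges bound-protein fluorescence near 667 nm with spot signal-to-noise.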 To be noted: small-molecule microarray binding, higher = more signal.

Results on 13 compounds are retold here after PubChem BioAssay.

Each structure is given as a SMILES string. Calls of active or inactive are those of the source.

Chain of Follistatin-related protein 3 (Homo sapiens) (O95633 whole entry, looked up): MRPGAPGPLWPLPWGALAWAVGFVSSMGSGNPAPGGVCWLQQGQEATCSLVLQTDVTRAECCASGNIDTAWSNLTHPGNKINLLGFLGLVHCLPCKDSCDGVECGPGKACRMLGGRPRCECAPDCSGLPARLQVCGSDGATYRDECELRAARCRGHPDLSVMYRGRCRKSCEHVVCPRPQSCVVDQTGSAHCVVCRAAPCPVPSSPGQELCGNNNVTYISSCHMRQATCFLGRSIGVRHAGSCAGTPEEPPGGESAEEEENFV
Chain of Epidermal growth factor receptor (Homo sapiens) (P00533 whole entry, looked up): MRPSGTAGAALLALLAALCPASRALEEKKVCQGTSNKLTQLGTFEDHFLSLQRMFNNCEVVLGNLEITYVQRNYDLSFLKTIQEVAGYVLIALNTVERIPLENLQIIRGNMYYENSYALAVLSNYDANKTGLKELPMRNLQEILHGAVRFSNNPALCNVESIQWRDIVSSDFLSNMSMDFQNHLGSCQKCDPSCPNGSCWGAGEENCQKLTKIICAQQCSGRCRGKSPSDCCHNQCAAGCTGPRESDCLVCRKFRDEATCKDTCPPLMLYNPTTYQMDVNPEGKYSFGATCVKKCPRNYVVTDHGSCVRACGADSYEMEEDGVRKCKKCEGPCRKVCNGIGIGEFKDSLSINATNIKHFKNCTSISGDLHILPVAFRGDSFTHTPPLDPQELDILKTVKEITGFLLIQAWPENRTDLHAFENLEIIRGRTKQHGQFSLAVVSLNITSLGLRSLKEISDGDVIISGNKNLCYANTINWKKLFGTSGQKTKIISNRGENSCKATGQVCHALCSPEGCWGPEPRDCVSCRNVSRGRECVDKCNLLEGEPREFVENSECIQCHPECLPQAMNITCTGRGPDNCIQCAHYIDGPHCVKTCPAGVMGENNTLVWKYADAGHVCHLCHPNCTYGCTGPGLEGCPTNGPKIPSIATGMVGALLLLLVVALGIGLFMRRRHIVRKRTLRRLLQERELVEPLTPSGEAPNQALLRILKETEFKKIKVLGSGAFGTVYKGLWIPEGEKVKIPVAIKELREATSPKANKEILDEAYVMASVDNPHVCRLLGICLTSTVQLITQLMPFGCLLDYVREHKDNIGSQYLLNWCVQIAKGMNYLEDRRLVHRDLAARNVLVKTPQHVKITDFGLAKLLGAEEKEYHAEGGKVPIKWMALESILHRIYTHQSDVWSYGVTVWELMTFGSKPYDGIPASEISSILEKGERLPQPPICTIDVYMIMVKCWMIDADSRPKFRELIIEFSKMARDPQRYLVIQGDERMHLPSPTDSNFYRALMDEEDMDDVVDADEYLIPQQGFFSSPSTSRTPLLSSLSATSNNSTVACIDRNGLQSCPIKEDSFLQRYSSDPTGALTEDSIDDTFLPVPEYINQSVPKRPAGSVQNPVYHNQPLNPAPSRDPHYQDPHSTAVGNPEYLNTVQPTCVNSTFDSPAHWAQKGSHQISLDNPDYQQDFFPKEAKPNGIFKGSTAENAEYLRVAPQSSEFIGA
Chain of Fibroblast growth factor 10 (Homo sapiens) (O15520 whole entry, looked up): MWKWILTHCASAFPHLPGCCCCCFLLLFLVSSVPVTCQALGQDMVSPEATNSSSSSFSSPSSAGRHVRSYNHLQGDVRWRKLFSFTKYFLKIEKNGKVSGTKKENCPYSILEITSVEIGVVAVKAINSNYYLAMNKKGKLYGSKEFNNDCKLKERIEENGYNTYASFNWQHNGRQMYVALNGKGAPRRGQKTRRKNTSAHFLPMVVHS
Chain of Dickkopf-related protein 1 (Homo sapiens) (O94907 whole entry, looked up): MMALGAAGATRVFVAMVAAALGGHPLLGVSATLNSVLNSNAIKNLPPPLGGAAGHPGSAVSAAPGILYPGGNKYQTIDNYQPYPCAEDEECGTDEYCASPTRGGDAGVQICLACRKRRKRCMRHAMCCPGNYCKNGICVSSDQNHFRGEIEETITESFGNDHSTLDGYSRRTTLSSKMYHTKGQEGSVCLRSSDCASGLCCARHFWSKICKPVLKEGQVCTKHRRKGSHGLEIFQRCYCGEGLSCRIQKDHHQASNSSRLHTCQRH

On to `COCCOC(=O)N1C(=O)[C@@]2(c3cc(C#CCNC(N)=O)ccc31)[C@H](C(N)=O)[C@H]1C(=O)O[C@H](c3ccccc3)[C@H](c3ccccc3)N1[C@@H]2c1ccccc1OCCO`, for which the composite z-score in experiment [1] was 1.16; in experiment [2], 0.0377; in [3] it was 0.803; in [5] it was 1.07; in experiment [6], 0.782; in experiment [7], 0.302. Moreover, the composite z-score was 1.31 in experiment [8], 0.78 in [9] and 1.11 in [10]. The z-score in experiment [4] is 0.565 (inactive).
In the case of `CCCC=C(CCC)[C@@H](NC(=O)c1cccs1)c1ccc(C(=O)OC)cc1`, the composite z-score in [1] worked out at 0.366; in [2] it was 1.96; in experiment [3], 0.824; in [5], 1.31; in experiment [6], 0.625; in experiment [7], 0.782. The composite z-score in experiment [8] was 0.89; in experiment [9] it was 0.473; in experiment [10], -0.032. In experiment [4], the z-score was -0.571 (inactive).
In the case of `CC(C)C(CO)N1C(=O)[C@@H]2[C@H]3C(=O)OCC=C[C@H]3OC23C=CCN(c2ccc(Cl)cc2)C(=O)[C@@H]13` (stereo not given in full), the composite z-score in experiment [1] was -1.14; in [2], -0.0517; in [3], -0.0455; in [5], -0.739; in experiment [6] it was -0.889; in experiment [7], -0.627. In addition, the composite z-score in experiment [8] was -0.93; in experiment [9] it was -0.865; in experiment [10], 0.653. Besides, the z-score in [4] was 0.121 (inactive).
In the case of `C=CCC(OC(C)=O)[C@@H]1[C@@H](N(Cc2ccc(-c3ccccc3)cc2)C(=O)c2ccc(-c3ccccc3)cc2)c2cc(OCCCO)ccc2N1C(=O)c1ccc2ccccc2c1` (stereo not given in full), the composite z-score is -0.519 in experiment [1]; -0.302 in [2]; 0.306 in experiment [3]; -0.015 in experiment [5]; -0.0147 in experiment [6]; -0.175 in experiment [7]. In addition, the composite z-score in experiment [8] came out at 0.453; in [9], 0.0004; in [10] it was 0.82. In [4], the z-score was -1.22 (inactive).
As for `COc1ccc(C#Cc2ccc3c(c2)[C@]2(C(=O)N3)[C@H](C(=O)O)[C@H]3C(=O)O[C@H](c4ccccc4)[C@H](c4ccccc4)N3[C@@H]2c2ccc(O)cc2)cc1`, the composite z-score in experiment [1] is 1.52; in experiment [2], 0.734; in experiment [3], 0.681; in experiment [5], -0.054; in experiment [6], -0.352; in [7], -0.165. Also, the composite z-score in [8] was -0.382; in experiment [9], -0.603; in [10], 0.0045. In addition, in experiment [4], the z-score was -0.264 (inactive).
In the case of `CO[C@H]1O[C@H](CO)[C@@H](OC(=O)Nc2ccc3c(c2)OCO3)[C@H](OC(=O)Nc2ccc3c(c2)OCO3)[C@@H]1OC(=O)Nc1ccc2c(c1)OCO2`, the composite z-score in experiment [1] worked out at 1.33; in [2] it was 0.203; in experiment [3], 0.195; in experiment [5], 1.39; in experiment [6] it was 1.23; in [7], 0.273. The values for the composite z-score in experiment [8], in [9] and in experiment [10] were 1.41, 0.378 and 0.762, respectively. In addition, in experiment [4], the z-score was -0.714 (inactive).
For the compound `CC#CCO[Si](C#Cc1ccccc1)(C(C)C)C(C)C`, the composite z-score was -0.849 in experiment [1]; -0.105 in experiment [2]; 0.194 in experiment [3]; 0.754 in experiment [5]; -0.872 in experiment [6]; 0.457 in experiment [7]. Besides, the composite z-score in experiment [8] was -0.719; in experiment [9], -0.999; in experiment [10], 1.14. Further, the z-score in [4] is 1.07 (inactive).
`O=C(C1N=C(c2ccc(OCCCO)cc2)N(c2ccccc2)O1)N1CCCCC1` (stereo not given): the composite z-score in experiment [1] was 0.984; in experiment [2], 0.88; in experiment [3] it was 0.0556; in experiment [5], 0.648; in experiment [6] it was 1.22; in experiment [7], -0.0036. Further, the composite z-score came to 0.181 in experiment [8], 0.291 in [9] and 0.088 in [10]. For the same compound, the z-score in experiment [4] is -0.577 (inactive).
With `C=CCNC(=O)[C@H]1[C@@H]2C(=O)O[C@@H](c3ccccc3)[C@@H](c3ccccc3)N2[C@@H](c2ccccc2OCCO)[C@]12C(=O)N(C(=O)OCCOC)c1ccc(C#CC3(O)CCCCCC3)cc12`, the composite z-score was 1.32 in experiment [1]; -0.115 in experiment [2]; 0.457 in experiment [3]; 1.13 in experiment [5]; 0.562 in experiment [6]; 0.383 in experiment [7]. In addition, the composite z-score in experiment [8] was 0.502; in experiment [9], -0.515; in [10], 1.07. Besides, the z-score in experiment [4] is -0.725 (inactive).
Turning to `COC(=O)[C@@]1(Cc2ccccc2)[C@H]2c3cc(C(=O)N4CCCC4)n(CCc4ccccn4)c3C[C@H]2CN1C(=O)c1ccccc1`, the composite z-score was determined as 1.04 in [1]; 0.897 in [2]; 1.02 in experiment [3]; 0.874 in [5]; 1.14 in experiment [6]; 0.142 in [7]. The figures for the composite z-score in experiment [8], in experiment [9] and in experiment [10] were 0.921, -0.37 and 1.11, respectively. Further, the z-score in experiment [4] was -2.09 (inactive).
As for `[N-]=[N+]=NCc1ccccc1[C@H]1OC(c2ccc(OCCCO)cc2)=N[C@@]1(Cc1ccccc1N=[N+]=[N-])C(=O)NCC(O)CO` (stereo not given in full), the composite z-score in [1] was 1.12; in [2] it was 0.33; in experiment [3], 0.873; in experiment [5], 0.903; in [6], 1.13; in experiment [7], -0.186. Further, the values for the composite z-score in [8], in [9] and in experiment [10] were 0.681, -0.308 and 0.317, respectively. For the same compound, in [4], the z-score is 0.451 (inactive).
For the compound `C=CCNC(=O)[C@@H]1[C@H]2C(=O)O[C@H](c3ccccc3)[C@H](c3ccccc3)N2[C@H](c2ccccc2OCCO)[C@@]12C(=O)Nc1ccc(C#CCC(C(=O)OC)C(=O)OC)cc12`, the composite z-score in experiment [1] is 1.66; in experiment [2], -0.319; in experiment [3], -0.604; in experiment [5], 0.395; in experiment [6], 1.03; in experiment [7], -0.114. The composite z-score worked out at 0.276 in [8], 0.0965 in [9] and 0.482 in experiment [10]. For the same compound, the z-score in [4] was -3.31 (inactive).
On to `CCCC#C[Si](O[C@H](CC)c1cn([C@H](C)c2ccccc2)nn1)(C(C)C)C(C)C`, for which the composite z-score in experiment [1] is 0.2; in [2], 0.313; in experiment [3], -0.212; in experiment [5] it was 0.568; in experiment [6], 0.588; in experiment [7], 0.564. The composite z-score in experiment [8] is 0.47; in [9], 0.285; in experiment [10], -0.348. For the same compound, the z-score in [4] was -0.383 (inactive).
